Source: PubChem BioAssay (EPA / NIEHS)
Results filed as inconclusive are left out. Active and inactive are the calls of the source. The calls were made as follows: active = hit-call score of the fitted dose curve at least 0.9, where 1 is the maximum; inconclusive = response in the unintended direction; inactive = score below 0.9.

How the values were obtained:
[1] = target: Glycogen synthase kinase-3 beta (Homo sapiens) (UniProt P49841); test: NVS_ENZ_hGSK3b: NovaScreen (NVS) Enzymatic Assay for human Glycogen Synthase Kinase-3 beta (GSK3b) (AID 2283165)
Outline: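 Recombinant enzyme with specific fluorescent substrate, 1 h, product separated by electrophoretic mobility shift. Primary duplicate screen at 25 uM; actives (e.g. 30% inhibition) followed in singleton concentration-response to 50 uM. Signal loss fitted versus DMSO.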

[2] = target: human Janus Kinase 2 (Jak2), JAK2 (gene 3717) (UniProt O60674); test: NVS_ENZ_hJak2: NovaScreen (NVS) Enzymatic Assay for human Janus Kinase 2 (Jak2) (AID 2283169)
Outline: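 Single-point duplicate screen at 25 uM, with hits run in concentration series to a 50 uM top dose. Substrate-product separation by mobility shift with fluorescence detection, 1 h post-dosing; DMSO baseline.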

[3] = target: human LYN Proto-Oncogene, Src family Tyrosine Kinase (LynA), LYN (gene 4067) (UniProt P07948); test: NVS_ENZ_hLynA: NovaScreen (NVS) Enzymatic Assay for human LYN Proto-Oncogene, Src family Tyrosine Kinase (LynA) (AID 2283173)
Outline: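 Recombinant kinase with fluorescent substrate; product separated from substrate by electrophoretic mobility shift and read 1 h after dosing. Duplicate screen at 25 uM, then concentration-response up to 50 uM; activity scored as signal loss against DMSO.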

[4] = target: human MAP Kinase-Activated Protein Kinase 2 (MAPKAPK2), MAPKAPK2 (gene 9261) (UniProt P49137); test: NVS_ENZ_hMAPKAPK2: NovaScreen (NVS) Enzymatic Assay for human MAP Kinase-Activated Protein Kinase 2 (MAPKAPK2) (AID 2283178)
Outline: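 Chemicals screened in duplicate at 25 uM, then to 50 uM top concentration in concentration-response, against recombinant human MAPKAPK2; substrate conversion read 1 hr post-dosing by fluorescence after electrophoretic mobility-shift separation, loss-of-signal relative to DMSO.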

[5] = target: Collagenase 3 (Homo sapiens) (UniProt P45452); test: NVS_ENZ_hMMP13: NovaScreen (NVS) Enzymatic Assay for human Matrix Metalloproteinase-13 (MMP13) (AID 2283182)
Outline: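 Recombinant MMP13 cleaving fluorescent substrate, cell-free, measured 1 h after dosing. Primary duplicate screen at 25 uM; actives tested in concentration-response up to 50 uM; loss of signal relative to DMSO.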

[6] = target: human Matrix Metalloproteinase-7 (MMP7), MMP7 (gene 4316) (UniProt P09237); test: NVS_ENZ_hMMP7: NovaScreen (NVS) Enzymatic Assay for human Matrix Metalloproteinase-7 (MMP7) (AID 2283183)
Outline: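 Compounds first tested at 25 uM in duplicate, then at up to 50 uM in concentration series if active. Protease activity measured by fluorescence intensity 1 h after dosing, with fitting relative to DMSO.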

[7] = target: human Matrix Metalloproteinase-3 (MMP3), MMP3 (gene 4314) (UniProt P08254); test: NVS_ENZ_hMMP3: NovaScreen (NVS) Enzymatic Assay for human Matrix Metalloproteinase-3 (MMP3) (AID 2283185)
Outline: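 Fluorescent substrate turnover by recombinant MMP3 read after 1 h, signal loss scored against DMSO. Compounds first run in duplicate at 25 uM single dose, then actives confirmed by concentration series.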

[8] = target: human Matrix Metalloproteinase-9 (MMP9), MMP9 (gene 4318) (UniProt P14780); test: NVS_ENZ_hMMP9: NovaScreen (NVS) Enzymatic Assay for human Matrix Metalloproteinase-9 (MMP9) (AID 2283190);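 also: cell-free recombinant MMP9 protease activity read by fluorescent substrate signal; active means inhibition seen as loss of fluorescence signal versus DMSO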
Outline: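 Cell-free recombinant MMP9 enzyme activity measured by fluorescence intensity 1 h after dosing. Primary screen in duplicate at 25 uM, actives followed in concentration series; loss of signal relative to DMSO.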

[9] = target: cAMP-dependent protein kinase catalytic subunit alpha (Homo sapiens) (UniProt P17612); test: NVS_ENZ_hPKA: NovaScreen (NVS) Enzymatic Assay for human Protein Kinase A (PKA) (AID 2283192)
Outline: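 Cell-free kinase activity read by fluorescence after mobility-shift separation of substrate and product, 1 h post-dosing. Single-concentration duplicate screen (25 uM) preceded singleton concentration series (top 50 uM); loss of signal versus DMSO.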

[10] = target: human Phosphodiesterase 5 (PDE5), PDE5A (gene 8654) (UniProt O76074); test: NVS_ENZ_hPDE5: NovaScreen (NVS) Enzymatic Assay for human Phosphodiesterase 5 (PDE5) (AID 2283194)
Outline: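 Screening began in duplicate at 25 uM, with actives taken into concentration-response. Enzyme activity of recombinant PDE5 toward its substrate was measured at 1 h by fluorescence mobility-shift detection, relative to DMSO controls.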

[11] = target: human Protein Phosphatase, Mg2+/Mn2+ Dependent 1A (PPM1A), PPM1A (gene 5494) (UniProt P35813); test: NVS_ENZ_hPPM1A: NovaScreen (NVS) Enzymatic Assay for human Protein Phosphatase, Mg2+/Mn2+ Dependent 1A (PPM1A) (AID 2283198)
Outline: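 Primary screen in duplicate at 25 uM, with actives then titrated to a maximum of 50 uM. Recombinant PPM1A dephosphorylation of fluorescent substrate measured at 1 h, with substrate and product separated by mobility shift; inhibition fitted against DMSO.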

[12] = target: Mitogen-activated protein kinase 3 (Homo sapiens) (UniProt P27361); test: NVS_ENZ_hMAPK3: NovaScreen (NVS) Enzymatic Assay for human Mitogen-Activated Protein Kinase 3 (MAPK 3) (AID 2283177)
Outline: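 Chemicals were first tested in duplicate at 25 uM, with hits re-run as concentration series (max 50 uM). Recombinant enzyme activity, measured 1 h post-dose in a cell-free format, was read by fluorescence/mobility shift relative to DMSO.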

[13] = target: human Phosphodiesterase 4A1 (PDE4A1), PDE4A (gene 5141) (UniProt P27815); test: NVS_ENZ_hPDE4A1: NovaScreen (NVS) Enzymatic Assay for human Phosphodiesterase 4A1 (PDE4A1) (AID 2283191)
Outline: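 Fluorescent substrate turnover by recombinant PDE4A1 read after 1 h by mobility-shift separation. Primary duplicate screen at 25 uM; hits retested in concentration series with a 50 uM maximum, relative to DMSO.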

[14] = target: Histone deacetylase 3 (Homo sapiens) (UniProt O15379); test: NVS_ENZ_hHDAC3: NovaScreen (NVS) Enzymatic Assay for human Histone Deacetylase 3 (HDAC3) (AID 2283163)
Outline: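 Cell-free enzyme format: loss of fluorescent product after mobility-shift separation, 1 h incubation, recombinant human HDAC3. Single 25 uM duplicate screen first, then concentration series to a 50 uM top for hits; DMSO as baseline.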

[15] = target: human Insulin Receptor (InsR), INSR (gene 3643) (UniProt P06213); test: NVS_ENZ_hInsR: NovaScreen (NVS) Enzymatic Assay for human Insulin Receptor (InsR) (AID 2283168)
Outline: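 Cell-free enzyme assay read 1 h post-dose by fluorescence after substrate/product mobility-shift separation. Duplicate 25 uM primary screen, then singleton concentration-response up to 50 uM for compounds passing threshold; loss of signal vs DMSO.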

[16] = target: human Mitogen- and Stress-activated Protein Kinase-1 (Msk1), RPS6KA5 (gene 9252) (UniProt O75582); test: NVS_ENZ_hMsk1: NovaScreen (NVS) Enzymatic Assay for human Mitogen- and Stress-activated Protein Kinase-1 (Msk1) (AID 2283187)
Outline: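 Chemicals first run in duplicate at 25 uM, with actives followed up in singleton concentration series to 50 uM maximum. Enzyme activity came from substrate/product mobility-shift separation with fluorescence detection after 1 h incubation of the recombinant protein.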

[17] = target: human Phosphodiesterase 10 (PDE10), PDE10A (gene 10846) (UniProt Q9Y233); test: NVS_ENZ_hPDE10: NovaScreen (NVS) Enzymatic Assay for human Phosphodiesterase 10 (PDE10) (AID 2283195)
Outline: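 Biochemical single-readout PDE10A assay, cell-free, extracted protein. Compounds first screened at 25 uM in duplicate, hits then titrated to 50 uM max. Activity measured after 1 h; loss-of-signal fitted against DMSO negative control.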

[18] = target: human Phosphoinositide 3-kinase alpha (PI3Ka), PIK3CA (gene 5290) (UniProt P42336); test: NVS_ENZ_hPI3Ka: NovaScreen (NVS) Enzymatic Assay for human Phosphoinositide 3-kinase alpha (PI3Ka) (AID 2283196)
Outline: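 Recombinant human PI3Kα with fluorescent substrate, 1 h, product separated by electrophoretic mobility shift; 25 uM duplicate screen, hits (e.g., 30% inhibition) retested singly up to 50 uM; loss of signal vs DMSO.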

[19] = target: human Matrix Metalloproteinase-2 (MMP2), MMP2 (gene 4313) (UniProt P08253); test: NVS_ENZ_hMMP2: NovaScreen (NVS) Enzymatic Assay for human Matrix Metalloproteinase-2 (MMP2) (AID 2283184)
Outline: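 Compounds first screened in duplicate at a single 25 uM, with actives followed up in concentration series. Recombinant human MMP2 cleaves a fluorogenic substrate; fluorescence taken at 1 h, inhibition fitted relative to DMSO.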

Sequence of Mitogen-activated protein kinase 3 (Homo sapiens) (P27361 whole entry, looked up): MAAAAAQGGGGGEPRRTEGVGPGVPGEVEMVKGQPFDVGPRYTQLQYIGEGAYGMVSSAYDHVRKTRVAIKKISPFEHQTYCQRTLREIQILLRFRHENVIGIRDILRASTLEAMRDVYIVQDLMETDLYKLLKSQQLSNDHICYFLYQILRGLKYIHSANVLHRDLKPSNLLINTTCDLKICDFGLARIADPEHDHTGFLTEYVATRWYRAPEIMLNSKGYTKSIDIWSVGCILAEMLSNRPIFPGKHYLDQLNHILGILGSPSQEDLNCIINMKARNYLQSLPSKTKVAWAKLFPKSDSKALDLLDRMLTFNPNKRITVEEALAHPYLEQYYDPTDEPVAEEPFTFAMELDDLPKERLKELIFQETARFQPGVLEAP
Sequence of Histone deacetylase 3 (Homo sapiens) (O15379 whole entry, looked up): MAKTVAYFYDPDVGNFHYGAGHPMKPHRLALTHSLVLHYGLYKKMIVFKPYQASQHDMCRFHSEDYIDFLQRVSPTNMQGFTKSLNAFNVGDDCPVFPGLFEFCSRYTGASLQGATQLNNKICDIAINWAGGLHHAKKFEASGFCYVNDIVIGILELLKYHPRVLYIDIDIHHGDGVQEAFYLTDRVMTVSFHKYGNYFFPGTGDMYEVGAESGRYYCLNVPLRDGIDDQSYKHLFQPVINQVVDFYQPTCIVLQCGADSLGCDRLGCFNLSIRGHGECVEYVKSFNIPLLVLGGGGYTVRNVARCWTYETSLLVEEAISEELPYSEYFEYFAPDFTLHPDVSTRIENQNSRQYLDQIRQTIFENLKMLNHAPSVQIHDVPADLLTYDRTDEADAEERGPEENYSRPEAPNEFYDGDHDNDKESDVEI
Sequence of Glycogen synthase kinase-3 beta (Homo sapiens) (P49841 whole entry, looked up): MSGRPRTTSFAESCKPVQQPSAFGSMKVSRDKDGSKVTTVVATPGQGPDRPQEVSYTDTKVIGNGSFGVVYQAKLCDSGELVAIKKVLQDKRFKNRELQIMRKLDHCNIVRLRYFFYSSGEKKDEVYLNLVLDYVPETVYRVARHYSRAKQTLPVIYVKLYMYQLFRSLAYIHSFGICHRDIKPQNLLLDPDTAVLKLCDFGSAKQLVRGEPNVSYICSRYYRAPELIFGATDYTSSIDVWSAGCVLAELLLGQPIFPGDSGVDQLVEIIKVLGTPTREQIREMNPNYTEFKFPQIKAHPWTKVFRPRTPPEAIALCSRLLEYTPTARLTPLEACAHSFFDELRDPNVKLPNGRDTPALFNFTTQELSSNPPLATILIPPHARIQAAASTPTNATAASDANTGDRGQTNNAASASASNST
Sequence of human Janus Kinase 2 (Jak2), JAK2 (gene 3717) (O60674 whole entry, looked up): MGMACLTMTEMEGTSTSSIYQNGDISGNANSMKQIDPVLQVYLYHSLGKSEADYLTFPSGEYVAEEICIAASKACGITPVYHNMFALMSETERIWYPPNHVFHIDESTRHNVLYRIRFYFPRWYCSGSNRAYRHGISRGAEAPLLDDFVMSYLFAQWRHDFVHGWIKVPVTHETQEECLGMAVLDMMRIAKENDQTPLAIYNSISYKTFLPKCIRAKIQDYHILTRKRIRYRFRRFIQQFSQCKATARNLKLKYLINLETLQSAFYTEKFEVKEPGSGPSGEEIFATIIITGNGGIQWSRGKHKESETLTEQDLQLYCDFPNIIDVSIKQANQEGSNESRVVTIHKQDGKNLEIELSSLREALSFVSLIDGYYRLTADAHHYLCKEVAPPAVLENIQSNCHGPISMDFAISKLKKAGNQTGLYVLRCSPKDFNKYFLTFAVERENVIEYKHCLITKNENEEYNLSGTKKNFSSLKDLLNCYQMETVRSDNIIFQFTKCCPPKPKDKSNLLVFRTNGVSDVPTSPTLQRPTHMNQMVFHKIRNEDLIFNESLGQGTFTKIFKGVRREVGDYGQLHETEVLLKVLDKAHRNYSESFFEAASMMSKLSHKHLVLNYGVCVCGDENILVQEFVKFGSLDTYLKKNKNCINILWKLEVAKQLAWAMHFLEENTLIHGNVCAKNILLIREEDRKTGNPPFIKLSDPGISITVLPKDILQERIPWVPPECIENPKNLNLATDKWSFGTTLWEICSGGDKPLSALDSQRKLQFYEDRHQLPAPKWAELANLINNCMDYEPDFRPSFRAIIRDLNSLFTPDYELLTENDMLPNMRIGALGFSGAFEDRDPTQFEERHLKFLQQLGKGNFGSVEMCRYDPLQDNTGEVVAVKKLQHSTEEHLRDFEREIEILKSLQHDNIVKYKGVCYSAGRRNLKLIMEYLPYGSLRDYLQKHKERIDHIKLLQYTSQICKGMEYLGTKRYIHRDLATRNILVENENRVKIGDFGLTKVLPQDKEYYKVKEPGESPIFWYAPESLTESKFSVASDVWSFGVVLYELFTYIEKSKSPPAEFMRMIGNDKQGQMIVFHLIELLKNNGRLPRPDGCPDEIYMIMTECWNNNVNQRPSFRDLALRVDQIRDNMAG
Sequence of human Matrix Metalloproteinase-3 (MMP3), MMP3 (gene 4314) (P08254 whole entry, looked up): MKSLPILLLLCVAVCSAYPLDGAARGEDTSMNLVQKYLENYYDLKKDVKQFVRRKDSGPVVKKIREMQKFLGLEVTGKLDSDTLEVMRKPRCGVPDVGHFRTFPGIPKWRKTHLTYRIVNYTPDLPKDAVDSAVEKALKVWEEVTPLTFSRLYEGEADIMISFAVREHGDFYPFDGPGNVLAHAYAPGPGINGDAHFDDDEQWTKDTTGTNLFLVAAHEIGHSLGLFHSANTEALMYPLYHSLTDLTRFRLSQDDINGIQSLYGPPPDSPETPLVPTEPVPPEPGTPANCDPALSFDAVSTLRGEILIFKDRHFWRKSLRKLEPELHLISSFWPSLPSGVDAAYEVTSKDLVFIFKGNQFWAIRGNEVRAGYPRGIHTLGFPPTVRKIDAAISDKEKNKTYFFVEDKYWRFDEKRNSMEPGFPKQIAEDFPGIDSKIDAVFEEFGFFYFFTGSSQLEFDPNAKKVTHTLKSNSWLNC
Sequence of human Matrix Metalloproteinase-7 (MMP7), MMP7 (gene 4316) (P09237 whole entry, looked up): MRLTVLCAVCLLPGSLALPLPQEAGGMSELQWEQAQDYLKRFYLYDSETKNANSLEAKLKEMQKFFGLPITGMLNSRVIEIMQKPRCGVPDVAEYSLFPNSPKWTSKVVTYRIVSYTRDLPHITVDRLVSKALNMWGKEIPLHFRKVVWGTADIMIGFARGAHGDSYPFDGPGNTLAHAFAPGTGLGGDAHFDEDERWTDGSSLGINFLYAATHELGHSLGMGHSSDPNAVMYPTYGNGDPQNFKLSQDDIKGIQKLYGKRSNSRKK
Sequence of human Matrix Metalloproteinase-9 (MMP9), MMP9 (gene 4318) (P14780 whole entry, looked up): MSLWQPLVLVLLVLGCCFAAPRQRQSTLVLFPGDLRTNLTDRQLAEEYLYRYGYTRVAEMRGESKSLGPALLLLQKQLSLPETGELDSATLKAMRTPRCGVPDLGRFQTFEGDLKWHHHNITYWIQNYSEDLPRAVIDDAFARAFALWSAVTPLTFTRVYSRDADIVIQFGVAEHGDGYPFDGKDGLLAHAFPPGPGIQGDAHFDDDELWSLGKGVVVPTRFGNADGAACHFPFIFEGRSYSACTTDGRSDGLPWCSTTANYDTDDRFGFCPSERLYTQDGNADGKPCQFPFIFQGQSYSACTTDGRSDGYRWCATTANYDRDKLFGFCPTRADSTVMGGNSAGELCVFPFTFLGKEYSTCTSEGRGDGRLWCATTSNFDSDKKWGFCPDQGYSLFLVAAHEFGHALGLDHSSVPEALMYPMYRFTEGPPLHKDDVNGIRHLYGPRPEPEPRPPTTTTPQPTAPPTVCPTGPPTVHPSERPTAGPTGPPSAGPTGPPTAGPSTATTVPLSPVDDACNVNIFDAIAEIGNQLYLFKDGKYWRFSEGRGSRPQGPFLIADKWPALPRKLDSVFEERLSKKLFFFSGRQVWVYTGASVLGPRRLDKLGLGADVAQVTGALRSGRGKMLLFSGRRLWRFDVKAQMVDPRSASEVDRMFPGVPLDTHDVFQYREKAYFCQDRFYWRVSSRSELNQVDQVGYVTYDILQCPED
Sequence of human Phosphoinositide 3-kinase alpha (PI3Ka), PIK3CA (gene 5290) (P42336 whole entry, looked up): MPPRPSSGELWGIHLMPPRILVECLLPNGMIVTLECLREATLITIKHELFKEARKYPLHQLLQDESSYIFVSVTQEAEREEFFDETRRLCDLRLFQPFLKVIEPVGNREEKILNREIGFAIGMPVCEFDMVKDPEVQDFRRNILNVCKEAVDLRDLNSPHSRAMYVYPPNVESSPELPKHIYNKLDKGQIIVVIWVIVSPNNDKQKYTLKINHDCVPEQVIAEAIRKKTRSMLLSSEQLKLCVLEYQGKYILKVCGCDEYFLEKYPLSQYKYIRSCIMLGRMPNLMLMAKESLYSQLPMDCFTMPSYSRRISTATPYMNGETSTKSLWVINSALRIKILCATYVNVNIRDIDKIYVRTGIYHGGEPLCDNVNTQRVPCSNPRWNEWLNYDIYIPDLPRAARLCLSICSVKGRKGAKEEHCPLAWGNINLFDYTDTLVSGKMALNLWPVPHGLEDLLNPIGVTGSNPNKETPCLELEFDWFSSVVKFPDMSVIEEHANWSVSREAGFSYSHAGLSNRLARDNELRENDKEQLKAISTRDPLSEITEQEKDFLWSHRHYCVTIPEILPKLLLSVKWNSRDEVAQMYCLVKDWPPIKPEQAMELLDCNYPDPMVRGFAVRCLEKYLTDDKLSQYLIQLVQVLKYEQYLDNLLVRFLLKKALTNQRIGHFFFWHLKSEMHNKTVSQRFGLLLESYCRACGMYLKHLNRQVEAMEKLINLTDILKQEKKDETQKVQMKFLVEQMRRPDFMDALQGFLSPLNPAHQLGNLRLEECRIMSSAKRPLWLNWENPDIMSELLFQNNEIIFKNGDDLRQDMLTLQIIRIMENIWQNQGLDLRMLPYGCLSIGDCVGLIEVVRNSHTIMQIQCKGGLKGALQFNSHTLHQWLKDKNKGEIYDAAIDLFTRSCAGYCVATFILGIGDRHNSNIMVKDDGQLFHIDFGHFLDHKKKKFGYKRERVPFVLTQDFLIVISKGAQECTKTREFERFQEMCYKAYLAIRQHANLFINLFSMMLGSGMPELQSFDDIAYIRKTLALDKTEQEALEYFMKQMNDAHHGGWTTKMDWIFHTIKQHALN

SMILES: O=C(NO)C1(NS(=O)(=O)c2ccc(Oc3ccc(F)cc3)cc2)CCOCC1
- outcome [1]: inactive
- outcome [2]: inactive
- outcome [3]: inactive
- outcome [4]: inactive
- AC50 [5]: 2.44 nM (active)
- AC50 [6]: 14700 nM (active)
- AC50 [7]: 1920 nM (active)
- AC50 [8]: 9.16 nM (active)
- outcome [9]: inactive
- AC50 [10]: 10400 nM (active)
- outcome [11]: inactive

SMILES: c1ccc2c(c1)-c1cccc3c1c-2cc1ccccc13
- outcome [4]: inactive

SMILES: O=C(O)c1ccc2c(c1)nc(C(=O)NC1CCN(C3CC3)CC1)n2Cc1cc(-c2ccc(Cl)s2)on1
- outcome [1]: inactive
- outcome [2]: inactive
- outcome [12]: inactive
- outcome [13]: inactive
- AC50 [10]: 3950 nM (active)

SMILES: COc1cc2c(c(OC)c1OC)-c1ccc(OC)c(=O)cc1[C@@H](NC(C)=O)CC2
- outcome [14]: inactive
- AC50 [5]: 25700 nM (active)
- outcome [7]: inactive
- outcome [11]: inactive

SMILES: CCCOc1ccc(S(=O)(=O)N2CCN(CC)CC2)cc1-c1nc2c(CC)n(Cc3ccccn3)nc2c(=O)[nH]1
- outcome [15]: inactive

SMILES: O=C(O)c1cccc(C[C@@H]2COc3ccc(OCc4nc5cc(F)ccc5s4)cc3[C@@H]2O)c1
- outcome [1]: inactive

SMILES: OCCNCCO
- outcome [1]: inactive

SMILES: OCc1ccccc1
- outcome [1]: inactive

SMILES: CCCCCCCC1CCC(=O)O1 (stereo not drawn)
- outcome [1]: inactive

SMILES: O=c1[nH]cnc2c1ncn2[C@H]1CC[C@@H](CO)O1
- outcome [14]: inactive
- outcome [1]: inactive
- outcome [12]: inactive
- outcome [16]: inactive
- outcome [17]: inactive
- outcome [18]: inactive

SMILES: OC(Cn1cncn1)(Cn1cncn1)c1ccc(F)cc1F
- outcome [2]: inactive

SMILES: OC[C@H]1O[C@@H]2O[C@H]3[C@H](O)[C@@H](O)[C@@H](O[C@H]4[C@H](O)[C@@H](O)[C@@H](O[C@H]5[C@H](O)[C@@H](O)[C@@H](O[C@H]6[C@H](O)[C@@H](O)[C@@H](O[C@H]7[C@H](O)[C@@H](O)[C@@H](O[C@H]1[C@H](O)[C@H]2O)O[C@@H]7CO)O[C@@H]6CO)O[C@@H]5CO)O[C@@H]4CO)O[C@@H]3CO
- outcome [1]: inactive

SMILES: NC(=O)NN=Cc1ccc([N+](=O)[O-])o1
- AC50 [14]: 1260 nM (active)
- outcome [1]: inactive

SMILES: CC[C@H](C)C(=O)O[C@H]1C[C@H](O)C=C2C=C[C@H](C)[C@H](CC[C@@H](O)C[C@@H](O)CC(=O)O)[C@H]21
- outcome [12]: inactive
- outcome [6]: inactive
- outcome [19]: inactive
- outcome [8]: inactive
- outcome [18]: inactive

SMILES: C[C@]12C=CC(=O)C=C1CC[C@H]1[C@@H]3C[C@@H](O)[C@](O)(C(=O)CO)[C@@]3(C)C[C@H](O)[C@@]12F
- outcome [1]: inactive

SMILES: CCc1ccc(O)c(C(C)(C)C)c1
- outcome [2]: inactive
